PubChem BioAssay AID1159580 (chemical genetic matrix, 2015)
“And” between values parts separate entries of the source, which are not always exact repeats. Identical values can stand only once. Screen size: about 5,500 compounds; about 2,000 (36%) were called active. Another 18% or so got no clear call; they are omitted. Rule as the data show it: active = normalized growth mostly below about 0.91 (no sharp cut-off); inconclusive = no clear call, values can overlap the other calls; inactive = mostly above about 0.92. The list shows a part of the results.

Experiment: chemical genetic growth profiling, strain panel (AID 1159580);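 also: tested at 20 µM; growth read once vehicle control cultures reached saturation at 30 °C; 1 = growth at the plate median or of vehicle wells; lower values mean less growth of the strain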
Details: S. cerevisiae deletion strains, growth OD

Measured: normalized growth

CCCCCC(O)C1C(=O)OC(C)C(O)/C=C/C=C/C=C/C=C/C=C(\C)C(O)CC(O)CC(O)CC(O)CC(O)CC(O)CC1O (configuration not stated)
inactive: locus YAL013W, strain DEP1, stronger effect = lower value 1.01 | locus YAL021C, strain ccr4, stronger effect = lower value 1.01 | locus YAL026C, strain drs2, stronger effect = lower value 0.994 | locus YAL030W, strain snc1, stronger effect = lower value 0.985 | locus YBL061C, strain skt5, stronger effect = lower value 0.982 | locus YBR009C, strain hhf1, stronger effect = lower value 0.996 | locus YBR021W, strain FUR4, stronger effect = lower value 1.02 | locus YBR023C, strain chs3, stronger effect = lower value 0.989 | locus YBR171W, strain sec66, stronger effect = lower value 0.982 | locus YBR229C, strain ROT2, stronger effect = lower value 1.01 | locus YBR231C, strain swc5, stronger effect = lower value 0.992 | locus YBR279W, strain paf1, stronger effect = lower value 0.993 | locus YCL011C, strain gbp2, stronger effect = lower value 1 | locus YCL016C, strain dcc1, stronger effect = lower value 0.986 | locus YCL029C, strain bik1, stronger effect = lower value 1.03 | locus YCL061C, strain MRC1, stronger effect = lower value 0.992 | locus YCL069W, strain vba3, stronger effect = lower value 0.993 | locus YCR088W, strain abp1, stronger effect = lower value 0.993 | locus YDL005C, strain med2, stronger effect = lower value 0.995 | locus YDL035C, strain GPR1, stronger effect = lower value 1.02 | locus YDL040C, strain nat1, stronger effect = lower value 0.99 | locus YDL074C, strain BRE1, stronger effect = lower value 1.01 | locus YDL101C, strain DUN1, stronger effect = lower value 1.01 | locus YDL134C, strain PPH21, stronger effect = lower value 1.01 | locus YDL185W, strain tfp1, stronger effect = lower value 1.03 | locus YDL192W, strain arf1, stronger effect = lower value 1.04 | locus YDR001C, strain nth1, stronger effect = lower value 0.983 | locus YDR069C, strain doa4, stronger effect = lower value 0.996 | locus YDR101C, strain arx1, stronger effect = lower value 1.02 | locus YDR137W, strain rgp1, stronger effect = lower value 1.01 | locus YDR150W, strain NUM1, stronger effect = lower value 1.02 | locus YDR159W, strain sac3, stronger effect = lower value 0.96 | locus YDR162C, strain NBP2, stronger effect = lower value 1.02 | locus YDR195W, strain ref2 0.96 | locus YDR297W, strain sur2, stronger effect = lower value 1.01 | locus YDR318W, strain mcm21, stronger effect = lower value 1.03 | locus YDR334W, strain swr1, stronger effect = lower value 0.986 | locus YDR335W, strain msn5, stronger effect = lower value 0.985 | locus YDR388W, stronger effect = lower value 1.03 | locus YDR392W, strain spt3, stronger effect = lower value 0.937 | locus YDR502C, strain sam2, stronger effect = lower value 1.01 | locus YEL003W, strain gim4, stronger effect = lower value 0.993 | locus YEL037C, strain rad23, stronger effect = lower value 1.02 | locus YEL061C, strain CIN8 (second series), stronger effect = lower value 0.98 | locus YEL061C, strain CIN8, stronger effect = lower value 1 | locus YER015W, strain faa2, stronger effect = lower value 0.991 | locus YER016W, strain bim1, stronger effect = lower value 0.986 | locus YER110C, stronger effect = lower value 1.02 | locus YER111C, strain swi4, stronger effect = lower value 0.996 | locus YER155C, strain BEM2 (second series), stronger effect = lower value 0.976 | locus YER155C, strain BEM2, stronger effect = lower value 1.02 | locus YER167W, strain BCK2, stronger effect = lower value 1.04 | locus YFR010W, strain ubp6, stronger effect = lower value 0.984 | locus YGL078C, strain dbp3, stronger effect = lower value 1.01 | locus YGL086W, strain mad1, stronger effect = lower value 1.03 | locus YGL167C, strain pmr1, stronger effect = lower value 0.984 | locus YGL173C, strain kem1, stronger effect = lower value 0.993 | locus YGL227W, strain vid30, stronger effect = lower value 0.989 | locus YGL240W, strain doc1, stronger effect = lower value 0.981 | locus YGL248W, strain PDE1, stronger effect = lower value 1.01 | locus YGL253W, strain hxk2, stronger effect = lower value 1 | locus YGR078C, strain PAC10, stronger effect = lower value 1 | locus YGR135W, strain pre9, stronger effect = lower value 1.02 | locus YGR229C, strain SMI1, stronger effect = lower value 1.02 | locus YGR252W, strain gcn5, stronger effect = lower value 1.04 | locus YHR013C, strain ard1, stronger effect = lower value 0.966 | locus YHR027C, strain rpn1, stronger effect = lower value 0.994 | locus YHR030C, strain SLT2, stronger effect = lower value 1.01 and 0.963 | locus YHR079C, strain IRE1 (second series), stronger effect = lower value 1.02 | locus YHR079C, strain IRE1, stronger effect = lower value 0.959 | locus YHR094C, strain hxt1, stronger effect = lower value 1.02 | locus YHR129C, strain ARP1, stronger effect = lower value 1 | locus YHR142W, strain chs7, stronger effect = lower value 1.01 | locus YHR200W, strain rpn10, stronger effect = lower value 1.02 | locus YIL066C, strain RNR3, stronger effect = lower value 1.01 | locus YIL073C, strain SPO22, stronger effect = lower value 1.12 | locus YIL125W, strain kgd1, stronger effect = lower value 1.03 | locus YIR030C, strain dcg1, stronger effect = lower value 1.02 | locus YJL092W, strain hpr5, stronger effect = lower value 0.985 | locus YJL095W, strain BCK1 (second series), stronger effect = lower value 0.988 | locus YJL095W, strain BCK1, stronger effect = lower value 1.01 and 0.975 | locus YJL115W, strain asf1, stronger effect = lower value 0.991 | locus YJL129C, strain trk1, stronger effect = lower value 0.976 | locus YJL134W, strain LCB3, stronger effect = lower value 1.01 | locus YJL154C, strain vps35, stronger effect = lower value 0.985 | locus YJL164C, strain tpk1, stronger effect = lower value 1 | locus YJL166W, strain qcr8, stronger effect = lower value 0.997 | locus YJL168C, strain set2, stronger effect = lower value 1.02 | locus YJL187C, strain SWE1 (second series), stronger effect = lower value 1 | locus YJL187C, strain SWE1, stronger effect = lower value 0.995 | locus YJR043C, strain POL32, stronger effect = lower value 1.03 | locus YJR066W, strain TOR1, stronger effect = lower value 0.939
